The whole screen tested about 53,000 sequences, of which about 3,700 (7%) were called active. This excerpt belongs to a sample that is enriched for actives. Unmarked numbers belong to inactive results.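 Rule for the calls: active = gene knockdowns whose robust z-score for IL-1 alpha signal is at least 2 or at most -2, so actives lie on both sides; inactive = the rest.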
assay: Components of the Cytosolic LPS Sensing Pathway: Gene Identification via Genome-wide siRNA Screen; conditions: RAW264.7 macrophages, IL-1a HTRF, actives lie on both sides, screened at 100 nM (by protocol), cells primed 5 h with Pam3CSK4 first;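 note: robust z of the log signal after scaling to non-targeting control siRNA wells of the plate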
Method in brief: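 RAW264.7; siRNA 100 nM final, RNAiMAX, 48h 37 degrees C; Pam3CSK4 5 h; LipidA + TransIT-TKO 24 h; IL-1a HTRF; CellTiter-Glo viability; robust z vs negative-control median.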

Row | Sequence | z-score
1 | GCCUGAUAGUGGUGGACAGTT against Tmem45a2 | 3.29 (active)
2 | CCAUUGUAGUCAGUCAAAUTT against Pip | -0.498
3 | GGAAACUGCAUUCAAGCCATT against Apod | -0.191
4 | GGCUGAAUGUCGCUUAGAGTT against 9030612E09Rik | -0.875
5 | CCAAUUUACGACAAAUCGUTT against Entpd4 | -0.56
6 | GCCACUGGAGUAUAGCCAGTT against Pcnx3 | 0.019
7 | GGGCUAAAGCCUUCAACACTT against Olfr923 | 0.315
8 | GGAAACCGUUUUUUUUUUCTT against Appbp2 | 2.16 (active)
9 | GGAAGCAGCAAAGAAGUUGTT against Olfr1109 | 0.918
10 | AGUCAAGACCCAUAGAAAATT against Ociad2 | -1.87
11 | GGCGACACAUUAAAAUAGUTT against Mepe | 2.19 (active)
12 | GGAGAAGUUUAAGGAGAUUTT against Dnajb5 | 1.54
13 | GGAACAGCUGACCUACUUUTT against Ahi1 | 1.08
14 | GCACACUGAUGAACUUACCTT against Ston2 | 2.55 (active)
15 | GGAGGUGAACAGAUCUCACTT against Fubp1 | 0.391
16 | CGGAACUCUGCCACAAGUUTT against Zfp36 | 1.27
17 | CCUUAUACCAUAGAGAACATT against Bfar | 1.14
18 | GGUUGAUCUAAUGAUUGUGTT against Ccdc34 | 2.5 (active)
19 | UCGAGUGAAGCAGUCUCCATT against Fam189a1 | -2.13 (active)
20 | CCCAUGAUGCCAUCUUUAATT against 2410002F23Rik | -1.03
21 | GCCCAGUCAAGACUAUUCGTT against Csnk2b | 1.58
22 | GGAGUCAGUACUGUAAAAUTT against Rin2 | -1.91
23 | CGGACAAGAUAGUAUUCUUTT against Atp2b1 | -1.06
24 | GCUGGGUUAUGAGAUUUCUTT against Tns2 | 2.26 (active)
25 | GUGAAGAAAGUCAUCAAGATT against Olfr1506 | -0.182
26 | GGUGGUGAGAUAGAGAAAUTT against C1qc | -0.115
27 | GGGAAUCAACGCAAAGUUGTT against Pcdhga5 | -0.00294

Row | Sequence | z-score
28 | ACCUGUGAUGGUGGAGACUTT against AF067061 | 0.577
29 | GCCCAAGCAGUUCAUUCAUTT against Epc2 | 0.665
30 | GCAAAUGAGAGGUCUGUUGTT against Olfr1024 | -2.52 (active)
31 | CCUACCUAUUUAUCAAAGATT against Sgms1 | 0.977
32 | GGAUCCUUACAAUAACAUUTT against Mmut | 2.04 (active)
33 | GGAAAAAAGAGAGGUCAGATT against Meox1 | -1.02
34 | UCACAGUCAUCAUUGUUUCTT against Olfr825 | -2.83 (active)
35 | GGUGAUGGUCCAGAUUAACTT against Plpbp | -0.0895
36 | GGAAGAGAAUCAAGAGCCATT against Lrrc10 | -2.65 (active)
37 | GGACCUUCUUCAAGAAAGUTT against Olfr430 | 0.0987
38 | GGUGUUGGCUCACAACCAATT against Fam234b | -1.67
39 | GGUGGCCAAACAGGAAAAGTT against Fau | 0.91
40 | GGAUGAGUCUUUCUAGUUATT against Nipa1 | -0.337
41 | GGUAUUUAAGUGAUACAUCTT against Ddost | -0.321
42 | GGAAUGAGGGUAAUGAAUATT against Plin3 | -1.74
43 | GGGACAUGAGUAACUGAUGTT against Dhx8 | -0.908
44 | GGAGCACAUCUUUUCUGCCTT against Mixl1 | -1.22
45 | GCCUUCAGGACGAUUUAUUTT against Pla2g7 | 1.19
46 | GGUGUUGAGUUCAAGUCUATT against Dennd11 | -0.468
47 | GCAAACGACGAAAGUCCAATT against Usp49 | -1.63
48 | GCCAGUCAUUAUAGUUAACTT against Slc47a1 | 1.57
49 | GCAAGAUGGUAUCAGCAGATT against Sde2 | -2.1 (active)
50 | GGUAUUAGUAUGUAUCUUCTT against Olfr135 | 0.305
51 | GACUGAGCUUCUGUGAUGGTT against Olfr921 | -2.5 (active)
52 | GGAUCUAAAGGUGAGUCAATT against Dcaf12l1 | -0.388
53 | GGAACUUAGAAGUUUACAATT against Caml | -0.0418
54 | GGUCUUUGAGAAGUACCACTT against Chst3 | -0.22

— PubChem BioAssay AID1508600 (Functional Genomics Laboratory (NCATS/FGL), 2020)
